Test results from PubChem BioAssay AID1159580 (chemical genetic matrix, 2015).
In all, about 5,500 compounds went through this assay and about 2,000 (36%) were called active. Not shown: some 18% with an inconclusive outcome. No stated cut-off is given here; in the data, active means normalized growth mostly below about 0.91 (no sharp cut-off); inconclusive means no clear call, values can overlap the other calls; inactive means mostly above about 0.92. This is one part of the list.

Assay: chemical genetic growth profiling, strain panel (AID 1159580);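 further: tested at 20 µM; growth read once vehicle control cultures reached saturation at 30 °C; 1 = growth at the plate median or of vehicle wells; lower values mean less growth of the strain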
Settings: growth OD
[1] = S. cerevisiae deletion strains, locus YAL013W, strain DEP1, active compounds read low
[2] = S. cerevisiae deletion strains, locus YMR263W, strain SAP30, active compounds read low
[3] = S. cerevisiae deletion strains, locus YNL128W, strain TEP1, active compounds read low
[4] = S. cerevisiae deletion strains, locus YDL101C, strain DUN1, active compounds read low
[5] = S. cerevisiae deletion strains, locus YHR030C, strain SLT2, active compounds read low

Measured: normalized growth

CC1=C(C)C(=O)C(CCCCC#CCCCC#CCO)=C(C)C1=O
inactive: [1] 0.995 | S. cerevisiae deletion strains, locus YAL040C, strain CLN3, active compounds read low 0.993 | S. cerevisiae deletion strains, locus YCL061C, strain MRC1 (second series), active compounds read low 1 | S. cerevisiae deletion strains, locus YDR363W, strain ESC2, active compounds read low 0.988 | S. cerevisiae deletion strains, locus YER002W, strain NOP16, active compounds read low 0.996 | [2] 1 | [3] 0.998 | S. cerevisiae deletion strains, locus YNL175C, strain NOP13, active compounds read low 1 | S. cerevisiae deletion strains, locus YNL197C, strain WHI3, active compounds read low 0.997 | S. cerevisiae deletion strains, locus YNL224C, strain SQS1, active compounds read low 0.984 | S. cerevisiae deletion strains, locus YOR083W, strain WHI5 (second series), active compounds read low 0.975

COc1c([N+](=O)[O-])cc(C(F)(F)F)cc1[N+](=O)[O-]
active: S. cerevisiae deletion strains, locus YLR039C, strain RIC1, active compounds read low 0.486 | S. cerevisiae deletion strains, locus YLR262C, strain YPT6, active compounds read low 0.453
inactive: [1] 0.978 | S. cerevisiae deletion strains, locus YBR229C, strain ROT2, active compounds read low 1.01 | [4] 0.982 | S. cerevisiae deletion strains, locus YDR150W, strain NUM1, active compounds read low 0.964 | S. cerevisiae deletion strains, locus YEL061C, strain CIN8, active compounds read low 1.01 | S. cerevisiae deletion strains, locus YGR078C, strain PAC10, active compounds read low 0.975 | [5] 0.732 | S. cerevisiae deletion strains, locus YHR087W, strain rtc3, active compounds read low 1.04 | S. cerevisiae deletion strains, locus YJR043C, strain POL32, active compounds read low 0.966 | S. cerevisiae deletion strains, locus YJR075W, strain HOC1, active compounds read low 1.03 | S. cerevisiae deletion strains, locus YKL190W, strain CNB1, active compounds read low 0.998 | S. cerevisiae deletion strains, locus YLR058C, strain SHM2 (second series), active compounds read low 1.02 | S. cerevisiae deletion strains, locus YLR085C, strain ARP6, active compounds read low 0.823 | S. cerevisiae deletion strains, locus YML094W, strain GIM5, active compounds read low 0.903 | S. cerevisiae deletion strains, locus YMR219W, strain ESC1, active compounds read low 1 | [2] 0.971 | [3] 0.976 | S. cerevisiae deletion strains, locus YNL153C, strain GIM3, active compounds read low 0.985 | S. cerevisiae deletion strains, locus YNL298W, strain CLA4 (second series), active compounds read low 0.946 | S. cerevisiae deletion strains, locus YNL322C, strain KRE1, active compounds read low 0.971 | S. cerevisiae deletion strains, locus YNR030W, strain Alg12, active compounds read low 0.975 | S. cerevisiae deletion strains, locus YPL055C, strain LGE1, active compounds read low 0.989 | S. cerevisiae deletion strains, locus YPL241C, strain CIN2, active compounds read low 0.95 | S. cerevisiae deletion strains, locus YPR135W, strain CTF4, active compounds read low 0.902 | S. cerevisiae strains, strain wild type, active compounds read low 0.979

Cc1cc(Sc2c([N+](=O)[O-])cc(C(F)(F)F)cc2[N+](=O)[O-])c(Cl)cc1Cl
inactive: S. cerevisiae deletion strains, locus YAR019C, strain CDC15, active compounds read low 0.995 | S. cerevisiae deletion strains, locus YBL105C, strain PKC1, active compounds read low 1 | S. cerevisiae deletion strains, locus YBR135W, strain CKS1, active compounds read low 0.995 | S. cerevisiae deletion strains, locus YBR136W, strain MEC1, active compounds read low 0.995 | S. cerevisiae deletion strains, locus YBR160W, strain CDC28, active compounds read low 0.991 | S. cerevisiae deletion strains, locus YDL017W, strain CDC7, active compounds read low 0.999 | S. cerevisiae deletion strains, locus YDL028C, strain MPS1, active compounds read low 0.99 | [4] 0.995 | S. cerevisiae deletion strains, locus YDL108W, strain KIN28, active compounds read low 0.995 | S. cerevisiae deletion strains, locus YDL132W, strain cdc53, active compounds read low 0.99 | S. cerevisiae deletion strains, locus YDL214C, strain PRR2, active compounds read low 0.98 | S. cerevisiae deletion strains, locus YDR052C, strain DBF4, active compounds read low 0.993 | S. cerevisiae deletion strains, locus YDR054C, strain cdc34, active compounds read low 0.99 | S. cerevisiae deletion strains, locus YDR226W, strain ADK1, active compounds read low 0.978 | S. cerevisiae deletion strains, locus YDR477W, strain SNF1, active compounds read low 0.959 | S. cerevisiae deletion strains, locus YER123W, strain YCK3, active compounds read low 0.97 | S. cerevisiae deletion strains, locus YER133W, strain GLC7, active compounds read low 0.998 | S. cerevisiae deletion strains, locus YFL009W, strain cdc4, active compounds read low 0.992 | S. cerevisiae deletion strains, locus YFL029C, strain CAK1, active compounds read low 1 | S. cerevisiae deletion strains, locus YFR003C, strain YPI1, active compounds read low 0.997 | S. cerevisiae deletion strains, locus YFR019W, strain FAB1, active compounds read low 0.964 | S. cerevisiae deletion strains, locus YFR028C, strain CDC14, active compounds read low 0.996 | S. cerevisiae deletion strains, locus YGR040W, strain KSS1, active compounds read low 0.964 | S. cerevisiae deletion strains, locus YGR052W, strain FMP48, active compounds read low 1.01 | S. cerevisiae deletion strains, locus YGR092W, strain DBF2, active compounds read low 0.982 | [5] 0.928 | S. cerevisiae deletion strains, locus YHR079C, strain IRE1, active compounds read low 0.861 | S. cerevisiae deletion strains, locus YHR082C, strain KSP1, active compounds read low 0.988 | S. cerevisiae deletion strains, locus YHR205W, strain SCH9, active compounds read low 0.911 | S. cerevisiae deletion strains, locus YIL147C, strain SLN1, active compounds read low 0.996 | S. cerevisiae deletion strains, locus YJL095W, strain BCK1, active compounds read low 0.964 | S. cerevisiae deletion strains, locus YJL128C, strain PBS2, active compounds read low 0.955 | S. cerevisiae deletion strains, locus YJL157C, strain FAR1, active compounds read low 0.926 | S. cerevisiae deletion strains, locus YJR016C, strain ILV3, active compounds read low 1 | S. cerevisiae deletion strains, locus YJR066W, strain TOR1 (second series), active compounds read low 0.949 | S. cerevisiae deletion strains, locus YJR066W, strain TOR1, active compounds read low 0.961 | S. cerevisiae deletion strains, locus YKL048C, strain ELM1, active compounds read low 0.987 | S. cerevisiae deletion strains, locus YKL067W, strain YNK1, active compounds read low 0.994 | S. cerevisiae deletion strains, locus YKL101W, strain HSL1, active compounds read low 0.995 | S. cerevisiae deletion strains, locus YKL193C, strain SDS22, active compounds read low 0.999 | S. cerevisiae deletion strains, locus YKL203C, strain TOR2, active compounds read low 1 | S. cerevisiae deletion strains, locus YLR113W, strain HOG1, active compounds read low 1.02 | S. cerevisiae deletion strains, locus YLR133W, strain CKI1, active compounds read low 0.96 | S. cerevisiae deletion strains, locus YLR403W, strain SFP1, active compounds read low 0.931 | S. cerevisiae deletion strains, locus YML070W, strain DAK1, active compounds read low 0.996 | S. cerevisiae deletion strains, locus YMR001C, strain CDC5, active compounds read low 1 | S. cerevisiae deletion strains, locus YMR205C, strain PFK2 (second series), active compounds read low 0.998 | S. cerevisiae deletion strains, locus YMR277W, strain FCP1, active compounds read low 0.995 | S. cerevisiae deletion strains, locus YNL006W, strain LST8, active compounds read low 1 | S. cerevisiae deletion strains, locus YNL020C, strain ARK1, active compounds read low 0.924 | S. cerevisiae deletion strains, locus YNL161W, strain CBK1, active compounds read low 0.977 | S. cerevisiae deletion strains, locus YNL183C, strain NPR1, active compounds read low 1.04 | S. cerevisiae deletion strains, locus YNL207W, strain RIO2, active compounds read low 0.991 | S. cerevisiae deletion strains, locus YNL222W, strain SSU72, active compounds read low 0.991 | S. cerevisiae deletion strains, locus YNL307C, strain MCK1 (second series), active compounds read low 0.974 | S. cerevisiae deletion strains, locus YOL078W, strain AVO1, active compounds read low 0.995 | S. cerevisiae deletion strains, locus YOL136C, strain PFK27, active compounds read low 0.926 | S. cerevisiae deletion strains, locus YOR061W, strain CKA2, active compounds read low 0.967 | S. cerevisiae deletion strains, locus YOR119C, strain RIO1, active compounds read low 1.05 | S. cerevisiae deletion strains, locus YOR231W, strain MKK1, active compounds read low 0.976 | S. cerevisiae deletion strains, locus YOR329C, strain SCD5, active compounds read low 0.994 | S. cerevisiae deletion strains, locus YPL031C, strain PHO85, active compounds read low 0.928 | S. cerevisiae deletion strains, locus YPL153C, strain RAD53, active compounds read low 0.965 | S. cerevisiae deletion strains, locus YPL204W, strain HRR25, active compounds read low 0.947 | S. cerevisiae deletion strains, locus YPL209C, strain IPL1, active compounds read low 0.999 | S. cerevisiae deletion strains, locus YPL256C, strain CLN2, active compounds read low 0.99 | S. cerevisiae deletion strains, locus YPR025C, strain CCL1, active compounds read low 0.997 | S. cerevisiae deletion strains, locus YPR106W, strain ISR1, active compounds read low 0.996 | S. cerevisiae deletion strains, locus YPR111W, strain DBF20, active compounds read low 0.974 | S. cerevisiae deletion strains, strain NNK1, active compounds read low 0.99 | S. cerevisiae deletion strains, strain TSCII, active compounds read low 1
